Bioassay records from PubChem.
Calb FLC: affects C. albicans growth with fluconazole. C. albicans CaCi-2 (fluconazole-resistant clinical isolate) + fluconazole, Alamar Blue growth, 48 h. growth inhibition, % (no concentration beside the values). actives 0.57% (n = 300,000). AID 1979;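 active means growth inhibition above about 58% in most replicates, limit read from the data, passing the limit was not always enough; inconclusive means exactly half the replicates above a set limit; inactive means most replicates below a set limit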;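 further: all wells also contain fluconazole at 8 µg/ml as a sub-toxic cotreatment; 0% = median of DMSO wells and 100% = median of geldanamycin control wells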
PP1 counter: blocks human PP1-alpha phosphatase, a PP5 counter-screen. P62136. actives 0.9% (n = 320,000). inhibition, % at 6.7 µM. purified PP1alpha, OMFP fluorescence;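 active means inhibition above the mean inhibition of all tested compounds plus 3 SD, computed separately for each screening campaign, cut at about 15% in these data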
PP5 primary: PP5 (human) phosphatase inhibition; purified PP5c, OMFP substrate fluorescence; actives 0.18% (n = 320,000); AID 1987; inhibition, % at 6.7 µM; P53041;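 active means inhibition above the campaign's mean inhibition across all tested compounds plus 3 SD, cut at about 9.5% in these data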;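 further: 0% = DMSO only and 100% = 100 µM cantharidin control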
Target sequence (P53041 whole entry, looked up): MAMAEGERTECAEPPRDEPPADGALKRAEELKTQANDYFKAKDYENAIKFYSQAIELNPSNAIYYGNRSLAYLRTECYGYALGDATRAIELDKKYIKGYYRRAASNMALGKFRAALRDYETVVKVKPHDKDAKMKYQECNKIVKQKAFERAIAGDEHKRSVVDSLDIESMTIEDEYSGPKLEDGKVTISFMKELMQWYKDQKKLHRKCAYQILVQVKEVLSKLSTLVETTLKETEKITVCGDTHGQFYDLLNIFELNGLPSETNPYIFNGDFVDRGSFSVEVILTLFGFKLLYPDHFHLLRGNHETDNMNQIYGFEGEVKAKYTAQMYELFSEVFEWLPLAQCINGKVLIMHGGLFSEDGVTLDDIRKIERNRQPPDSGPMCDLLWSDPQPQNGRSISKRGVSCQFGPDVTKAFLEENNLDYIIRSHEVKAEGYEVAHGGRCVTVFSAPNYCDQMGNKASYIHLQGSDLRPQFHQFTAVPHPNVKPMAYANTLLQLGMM
ALR H2O2 inh: human ALR oxidase inhibition via reduced H2O2. inhibition, % (test concentration not listed). AID 485317. P55789. purified ALR, DTT oxidation, H2O2 HRP-luminol luminescence. actives 3.8% (n = 290,000);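 active means mean replicate inhibition above about 79%, with every replicate also reaching it, limit read from the data; inconclusive means only one of the two criteria met; inactive means mean below limit and not every replicate reaching it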
CSC inhib: blocks cancer stem cells. cancer stem cell-like cells viability, luminescence. inhibition, % at 7.5 µM. actives 1.1% (n = 300,000); in the data active means inhibition above about 75%; inconclusive means no clear call, values can overlap the other calls; tested in HMLE shEcad cells
* = called active by the depositor. Shown are actives, neighbours in structure and some others; about 5.4% of the full set was active somewhere.

For COC(=O)CSc1cc(SCC(=O)OC)c(C#N)c(SCC(=O)OC)c1 the results were Calb FLC -0.9, PP1 counter 2.9, PP5 primary 1.0, ALR H2O2 inh -7.8 and CSC inhib -14.5.
For CC(/C=C1\SC(=O)N(CC(=O)Nc2cccc(O)c2)C1=O)=C\c1ccccc1 the results were Calb FLC -12.1, PP1 counter 8.2, PP5 primary 5.5, ALR H2O2 inh -5.0 and CSC inhib 117.0*.
For COc1ccc2nc(NC(=O)c3ccc([N+](=O)[O-])o3)sc2c1 the results were Calb FLC -8.5, PP1 counter 5.6, PP5 primary 5.0, ALR H2O2 inh -16.2 and CSC inhib 75.2*.
Screening c1ccc2c(-c3csc(-c4ccncc4)n3)c[nH]c2c1 returned Calb FLC -6.8, PP1 counter 0.0, PP5 primary 2.1, ALR H2O2 inh 98.9* and CSC inhib 46.8.
For CC(NS(=O)(=O)c1ccc([N+](=O)[O-])cc1)C(=O)NN (centres undefined) the results were Calb FLC -23.9, PP1 counter -1.8, PP5 primary 0.4, ALR H2O2 inh -12.6 and CSC inhib -1.8.
O=C(/C=C/c1ccncc1)c1ccc(NC(=O)c2ccccc2F)cc1 was read as PP1 counter 0.7, PP5 primary 2.8 and CSC inhib 80.2*.
Screening CC(C)c1ccc(S(=O)(=O)Nc2ccc(N3CCOCC3)cc2)cc1 returned Calb FLC 2.3, PP1 counter -0.1, PP5 primary 0.0, ALR H2O2 inh 45.5 and CSC inhib -10.2.
Screening Cc1ccc(-n2nc(C(=O)O)nc2-c2ccccc2)cc1 returned Calb FLC 0.4, PP1 counter 12.0, PP5 primary -1.3 and CSC inhib 16.6.
COc1ccc(OC)c(Nc2nc(N)nc(-c3cc4ccccc4o3)n2)c1 was read as Calb FLC 0.2, PP1 counter 15.7*, PP5 primary 0.3, ALR H2O2 inh -6.7 and CSC inhib -11.1.
For COC(=O)c1[nH]c2ccc(C)cc2c1NC(=O)Nc1ccccc1OC the results were Calb FLC 12.4, PP1 counter -0.4, PP5 primary 4.1, ALR H2O2 inh 96.6* and CSC inhib 4.0.
CCOc1cc2[nH]c(=S)n(Cc3ccc(C(=O)NCCCN4CCOCC4)cc3)c(=O)c2cc1OCC was read as Calb FLC -1.3, PP1 counter -2.1, PP5 primary 1.1 and ALR H2O2 inh 2.8.
For Cc1cccc(N(C(=O)CS(=O)CC(=O)Nc2ccc3c(c2)OCO3)C(C)C(=O)NC2CCCC2)c1C (centres undefined) the results were Calb FLC 14.0, PP1 counter -0.5, PP5 primary 0.2, ALR H2O2 inh 3.5 and CSC inhib 1.1.
For O=[N+]([O-])c1cccc(/C=N/Nc2nc(NCc3ccccc3)nc(N3CCOCC3)n2)c1O the results were Calb FLC 51.5, PP1 counter 17.3*, PP5 primary -0.3, ALR H2O2 inh -9.7 and CSC inhib 41.8.
CCC(=C(c1ccc(OC)cc1)c1ccc(OC)cc1)c1cn(CC(O)CN2CCN(C)CC2)c2ccccc12 (centres undefined) was read as PP1 counter 5.8, PP5 primary 6.5, ALR H2O2 inh -18.7 and CSC inhib 107.0*.
CCCCCCCNC(=O)C1(CC2CC(c3cccc(Br)c3)=NO2)CCNCC1 (centres undefined) was read as Calb FLC 54.4, PP1 counter 14.0, PP5 primary 1.4, ALR H2O2 inh -2.2 and CSC inhib 158.6*.
CC(C)c1c(O)nc(SCC(=O)N2CCCCC2)[nH]c1=O was read as Calb FLC -2.0, PP1 counter -1.1, PP5 primary -0.1, ALR H2O2 inh 53.5 and CSC inhib 6.2.
For COc1ccc(NC(=O)Nc2ccc3c(c2)C(=O)N([C@H](C)CO)C[C@H](C)[C@@H](CN(C)S(C)(=O)=O)O3)cc1 the results were ALR H2O2 inh -11.6.
`Nc1nonc1C(=O)N/N=C/c1cc(Br)ccc1O` gave Calb FLC 101.0*, PP1 counter -1.1, PP5 primary -1.4, ALR H2O2 inh -6.2 and CSC inhib 10.1.
For CCOC(=O)c1ccc(Oc2nc(N(C)C)nc(N(C)C)n2)cc1 the results were Calb FLC 0.1, PP1 counter 2.8, PP5 primary 0.2, ALR H2O2 inh 3.4 and CSC inhib -13.1.
Screening CCc1cc2cccc(C)c2nc1SCC(=O)N1CCN(C(=O)c2ccco2)CC1 returned Calb FLC -5.3, PP1 counter -1.0, PP5 primary -0.7, ALR H2O2 inh -2.9 and CSC inhib -11.9.
COc1cc2c(cc1NS(=O)(=O)N1CCCC1)oc1ccccc12 was read as Calb FLC 5.5, PP1 counter 1.9 and PP5 primary 4.4.
Screening Cc1ccc(N2CN=C(c3ccccc3)NC2=S)cc1 returned Calb FLC -9.5, PP1 counter -0.4, PP5 primary 1.6, ALR H2O2 inh 1.7 and CSC inhib -1.8.
COC(=O)c1ccc(CSc2nc3ccc(Cl)cc3[nH]2)o1 was read as Calb FLC -7.6, PP1 counter -0.7, PP5 primary 1.4, ALR H2O2 inh 96.8* and CSC inhib -5.2.
For Cn1c(NCc2cccc(Br)c2)nc2ccccc21 the results were Calb FLC 5.7, PP1 counter -2.5, PP5 primary 4.2, ALR H2O2 inh 93.0* and CSC inhib 0.8.
For CCCCNC(=S)Nc1cccc(S(=O)(=O)NC2=NCCC2)c1 the results were Calb FLC -10.6, PP1 counter 16.2*, PP5 primary -1.1, ALR H2O2 inh -4.3 and CSC inhib -0.1.
Screening COc1cc(/C=N/n2c(C3CCCCC3)n[nH]c2=S)cc(Br)c1O returned Calb FLC -0.4, PP1 counter -0.4, PP5 primary 5.5, ALR H2O2 inh 83.5* and CSC inhib -11.1.
Screening Cc1ccc(NCC(=O)Nc2cccc(S(=O)(=O)N(C)C)c2)c(Cl)c1 returned Calb FLC -1.7, PP1 counter 1.4, PP5 primary 3.8, ALR H2O2 inh -3.7 and CSC inhib -4.7.
Screening CCCCN(C(=O)c1ccccc1OCc1ccc(F)cc1)c1c(N)n(CCC)c(=O)[nH]c1=O returned Calb FLC 4.9, PP1 counter -1.2, PP5 primary -2.0, ALR H2O2 inh -1.2 and CSC inhib -35.0.
C=C(C)COc1ccc(-c2ncncc2-c2ccc(Br)cc2)c(O)c1 was read as Calb FLC 5.3, PP1 counter 5.5, PP5 primary -2.1, ALR H2O2 inh -37.5 and CSC inhib 6.6.
`Cc1nc2ccc(S(=O)(=O)N(C)CC(=O)N3CCc4ccccc43)cc2s1` gave Calb FLC 23.1, PP1 counter -0.6, PP5 primary 0.8, ALR H2O2 inh -7.8 and CSC inhib 1.7.
Screening CCOC(=O)N1CCN(C(=O)CSCC(=O)Nc2nc(-c3cccs3)cs2)CC1 returned Calb FLC 1.3, PP1 counter 1.0, PP5 primary 0.8, ALR H2O2 inh 89.6* and CSC inhib 3.3.
For Cc1ccc(/C=C/C(=O)O)cc1S(=O)(=O)NCCCO the results were Calb FLC -8.5, PP1 counter -1.0, PP5 primary 3.0 and ALR H2O2 inh -2.3.
For COc1nc(NCC(C)C)nc(Oc2ccc(=O)n(-c3ccccc3)n2)n1 the results were Calb FLC -2.5, PP1 counter 3.0, PP5 primary -1.2, ALR H2O2 inh 78.5* and CSC inhib -2.6.
